Most compounds without a hit are left out; they make up all but 18% or so of the library.
DT40 TDP1 no CPT: qHTS for Inhibitors of human tyrosyl-DNA phosphodiesterase 1 (TDP1): qHTS in cells in absence of CPT; DT40 Tdp1-/- hTDP1 cells, no CPT, ATP luminescence, 48 h; Potency, µM (titrated, usually from 46.2 µM), for inactives: top-dose activity change, negative = growth inhibition, actives largely listed as inhibitors; 15% of 420,000 active; further: potency means the concentration at half of the fitted maximal effect; on the % scale 0 is the no-effect control and ±100 the full control effect; nearly all actives have a fitted effect of over 55% in size
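Chicken DT40 Tdp1-/- cells stably complemented with human TDP1 were seeded at 400 cells/well with DMSO in place of 20 nM camptothecin. After compound pinning, cells grew at least 48 hr at 37 °C; viability read by CellTiter-Glo luminescence.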
IL1B secr inh: inflammasome signaling inhibition, IL-1 beta readout; THP-1 LPS/ATP IL-1B secretion, AlphaLISA, 16 h; active compounds read low; activity change, % at 57.5 µM; 4.7% of 360,000 active; in the data active means activity change below about -50%; inconclusive means mostly about -30% to -49%; further: on the % scale 0 is the no-effect control and ±100 the full control effect
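THP-1 cells pretreated 1 hr with compounds (up to 57.5 uM final), then stimulated with LPS (250 ng/mL final) plus ATP (1.25 mM final); secreted IL-1B measured by AlphaLISA after 16 hr, decreased signal indicating inhibition.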
TGFb SMAD3 inh: blocks TGF-b signaling. HepG2 CAGA-GFP TGF-b/SMAD3 reporter, GFP fluorescence, 18 h; TGF-beta stimulated, 500 pg/mL final. Potency, µM (series often up to 46.1 µM), for the others: at the top dose activity, negative = inhibition, hits mostly inhibitors. 1.2% of 410,000 active; further: potency means the concentration at half of the fitted maximal effect; on the % scale 0 is the no-effect control and ±100 the full control effect; nearly all actives have a fitted effect of over 65% in size
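Read-out: total well GFP (ex488/em500-530) summed from mean per-cell fluorescence. Cells: HEPG2 CAGA-GFP, 1% FBS DMEM, 18 h at 37 degrees C with 500 pg/mL final TGF-beta. Unstimulated wells served as the full-inhibition control; stimulated DMSO wells = 0%.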
HepG2 viability: kills HepG2 cells in TGF-b inhibitor counter-screen; Potency, µM (series often up to 46.1 µM), for inactives: top-dose activity change, negative = cytotoxicity, usual class: cytotoxic; HepG2 CAGA-GFP viability, ATP luminescence, 18 h; 0.76% of 410,000 active; further: potency means the concentration at half of the fitted maximal effect
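CellTiter-Glo luminescence gave cytotoxicity after 18 hours at 37 degrees C. The cells were HepG2 CAGA-GFP in 1% FBS DMEM, stimulated with 500 pg/mL TGF-beta after compound addition. %Activity was normalised to no-cell wells (complete cell-killing) and DMSO (no toxicity), and curves were fitted and classified.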
TDP1 cell CPT: DT40-hTDP1 cell growth loss with CPT; 12% of 420,000 active; chicken DT40 Tdp1-/-;hTDP1 cells + 20 nM CPT, ATP luminescence, 48 h; Potency, µM (top dose mostly 46.2 µM), without a hit: at the highest dose activity change, negative = growth inhibition, hits mostly inhibitors; further: potency means the concentration at half of the fitted maximal effect; on the % scale 0 is the no-effect control and ±100 the full control effect; nearly all actives have a fitted effect of over 55% in size
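Chicken DT40 Tdp1-/- cells stably complemented with human TDP1 were seeded at 400 cells/well in medium containing 20 nM camptothecin, exposed to pin-transferred compounds, and grown at 37 °C for at least 48 hr. Viability was read as ATP luminescence.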
TDP1 block: TDP1 (human) enzyme inhibition; Q9NUW8; recombinant TDP1, AlphaScreen DNA substrate cleavage; Potency, µM (doses to about 130 µM), without a hit: at the highest dose activity change, negative = inhibition, hits mostly inhibitors; 0.28% of 350,000 active; further: potency means the concentration at half of the fitted maximal effect; on the % scale 0 is the no-effect control and ±100 the full control effect; nearly all actives have a fitted effect of over 40% in size
Target sequence (Q9NUW8 whole entry, looked up): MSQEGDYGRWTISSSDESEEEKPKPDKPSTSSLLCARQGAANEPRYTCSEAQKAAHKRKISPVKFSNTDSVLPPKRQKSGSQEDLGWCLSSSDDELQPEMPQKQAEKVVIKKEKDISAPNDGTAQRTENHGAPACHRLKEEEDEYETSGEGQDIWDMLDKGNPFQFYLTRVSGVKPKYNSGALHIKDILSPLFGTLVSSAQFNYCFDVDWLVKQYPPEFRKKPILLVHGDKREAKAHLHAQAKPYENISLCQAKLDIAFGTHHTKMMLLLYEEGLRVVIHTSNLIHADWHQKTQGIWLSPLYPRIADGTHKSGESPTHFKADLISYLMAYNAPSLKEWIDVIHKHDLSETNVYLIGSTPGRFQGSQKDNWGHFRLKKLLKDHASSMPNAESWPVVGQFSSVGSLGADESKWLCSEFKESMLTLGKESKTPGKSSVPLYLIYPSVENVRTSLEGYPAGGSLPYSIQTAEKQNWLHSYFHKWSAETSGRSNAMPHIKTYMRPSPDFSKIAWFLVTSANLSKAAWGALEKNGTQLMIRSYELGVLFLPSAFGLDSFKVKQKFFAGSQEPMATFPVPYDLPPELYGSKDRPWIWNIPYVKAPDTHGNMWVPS
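Enzyme-compound mixtures sat 15 min at room temperature, followed by a 5 min reaction with 15 nM final substrate and 10 min with AlphaScreen beads. Recombinant human Tdp1 was used at 1 nM final.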
Active calls of the source: *; ? = inconclusive; . = not tested or not shown; [ ] = remark or other dose. Unless noted, the call rests on the fitted dose curve; in most records, active means well fitted curve in the direction sought with a large enough effect; inconclusive means small, poorly fitted or top-dose-only effect, or another doubt; inactive means no such curve, though single readings can be large; an effect the other way counts as inactive or inconclusive.

SMILES | DT40 TDP1 no CPT | IL1B secr inh | TGFb SMAD3 inh | HepG2 viability | TDP1 cell CPT | TDP1 block
Cc1cc(S(=O)(=O)N2CCCOC2CNC(=O)C(=O)NCCCN2CCOCC2)ccc1F (stereo not drawn) | 3% | 9 | 1% | 7% | 10% | 1%
CCCN1CCC(=O)N([C@H](CSc2ccc(OC)cc2)Cc2ccccc2)CC1 | 18µM* | 7 | ? | -32% | ? | 2%
CC(c1ccccc1)N1C(=O)c2ccc(C(=O)Nc3ccc(Br)cc3C(=O)O)cc2C1=O (stereo not drawn) | ? | 14 | 1% | 16% | 2.1µM* | 2%
CCOC(=O)c1cnc2ccc(OCC)cc2c1N1CCN(c2cccc(Cl)c2)CC1 | 8.2µM* | . | ? | -1% | 16µM* | 3%
Cc1c(CC(=O)O)c(=O)oc2c(C)c(OCc3c(F)cccc3Cl)ccc12 | 0% | 9 | -1% | 2% | -3% | .
CN(Cc1ccco1)c1ccnc(-c2cccc(NS(C)(=O)=O)c2)n1 | -16% | . | . | . | ? | -4%
Cc1ccc(OCc2nnc(SCC(=O)N3C(C)CCCC3C)o2)cc1 (stereo not drawn) | ? | -6 | -15% | -6% | -18% | .
O=C1c2[nH]nc(-c3ccccc3O)c2C(c2cccc(OCc3ccccc3)c2)N1CCO (stereo not drawn) | ? | . | -6% | -4% | -1% | 6%
Cc1ccc(C2(C)CC(C)(C)N(C(=O)CSc3nnc(C)s3)c3ccccc32)cc1 (stereo not drawn) | 16µM* | -85* | ? | -17% | 21µM* | 5%
COc1ccccc1NC(=O)c1c(NC(=O)c2cccs2)sc2c1CCC(C(C)(C)C)C2 (stereo not drawn) | -4% | . | -12% | -12% | -6% | .
N#CCCn1cc(CNCc2cccnc2)c(-c2ccccc2)n1 | -15% | . | 36% | 40% | ? | 1%
COc1ccc(NC(=O)c2oc3ccccc3c2NC(=O)Cc2coc3ccc(C)cc23)cc1 | ? | . | 3% | -55% | -24% | 5%
CSc1ccccc1C(=O)C1CCCN(Cc2c(C)n(C)n(-c3ccccc3)c2=O)C1 (stereo not drawn) | 29µM* | -4 | -7% | 0% | ? | 0%
O=C(Nc1cccc(Cl)c1)C1C2CCC3C(CCC21)C3(Cl)Cl (stereo not drawn) | 16µM* | -72* | ? | 2% | ? | -3%
CN(C)C(CNC(=O)c1cccc(S(=O)(=O)N2CC3(C)CC2CC(C)(C)C3)c1)c1ccco1 (stereo not drawn) | 16µM* | -6 | -14% | -8% | ? | 7%
COc1cccc(-c2cc(C(F)(F)F)nc(NCCc3ccccc3)n2)c1 | ? | . | -25% | -23% | ? | -3%
CC(C)(CCc1ccccn1)C(=O)CCCc1ccccn1 | ? | 1 | 3% | 7% | ? | .
Cn1c(-c2ccc(F)cc2)cnc1NCc1ccccc1 | ? | -10 | 3% | 4% | ? | 3%
C=C1CCN([C@@H](CC(C)C)C(=O)NCc2ccc(Cl)c(Cl)c2)S(=O)(=O)c2ccccc21 | 16µM* | -2 | ? | -21% | ? | .
Fc1ccc(C[n+]2csc3ccccc32)cc1 | 0.92µM* | -115* | 3% | -18% | 1µM* | 9%
COc1ccccc1N(CN1C(=O)c2ccccc2C1=O)C(=O)c1cccc(C)c1 | ? | -7 | -26% | 0% | 21µM* | 3%
Cc1ccc(C(=O)Nc2c(C)cc(C)c3cccnc23)cc1 | 16µM* | 7 | 0% | -1% | ? | -5%
C#CCOCCOCCOCCNc1nc(N2CCN(C(=O)CCCCCCCCCCNC(=O)[C@H]([C@@H](C)CC)n3cc(CCCCCN)nn3)CC2)nc(N2CCN(C(=O)CCCCCCCCCCNC(=O)[C@H](CO)n3cc(CCCCCN)nn3)CC2)n1 | ? | -83* | ? | 14µM* | ? | 9%
COc1cccc(/C=N/n2nnnc2N)c1OCC#N | -5% | 7 | ? | -9% | 12% | .
CC1=C(C(=O)Nc2ccccc2)C(c2ccc(C)cc2)N=C(Nc2nc3ccccc3o2)N1 (stereo not drawn) | ? | -12 | ? | 11µM* | 18µM* | 4%
SMILES | DT40 TDP1 no CPT | IL1B secr inh | TGFb SMAD3 inh | HepG2 viability | TDP1 cell CPT | TDP1 block
CC(C)c1ccc(NC(=O)C(Cc2ccccc2)n2cccc2)cc1 (stereo not drawn) | 16µM* | . | -12% | -51% | 21µM* | 5%
Cc1c(C(=O)NCCN(C)C)oc2c1-c1nn(Cc3ccccc3Cl)cc1CC2 | ? | . | -18% | -3% | ? | 4%
COc1ccc(-n2nc([N+](=O)[O-])c(=NC3CCN(Cc4ccccc4)CC3)n2O)cc1 | 15µM* | -5 | ? | -43% | 16µM* | 5%
Cc1ccccc1C(=O)N1CCc2c(cnc(C)c2CNC(=O)c2ccc3c(c2)OCO3)C1 | -24% | . | . | . | 6%[9.04 µM] | .
Cc1cc(=O)oc2c3c(cc(OCC(=O)NCc4ccncc4)c12)OC(C)(C)CC3 | 23µM* | -7 | -10% | -23% | ? | .
COc1ccc(-c2cc(C(F)(F)F)c3c(n2)sc2c(O)cc(=O)[nH]c23)c(OC)c1 | ? | 0 | 8% | 2.2µM* | -4% | 0%
Cc1cc2cc(C=C(C#N)C#N)c(Cl)nc2cc1C | 7.3µM* | -100* | -18% | -29% | 7.3µM* | 3%
COc1ccc2[nH]cc(CCNC(=O)COc3ccc4ccc(=O)oc4c3)c2c1 | 21µM* | -23 | -19% | -26% | ? | .
COc1ccc(C(=O)N(Cc2nc(-c3ccc(C)cc3)no2)C(C)C)cc1OC | ? | 11 | -4% | -6% | -89% | 4%
O=S(=O)(Nc1ccc(-c2ccc(N3CCCC3)nn2)cc1)c1ccc(OC(F)(F)F)cc1 | ? | . | ? | -36% | 15µM* | 7%
Cc1ccc(NC(=O)CN2C(=O)COc3ccc(S(=O)(=O)N4CCCCC4)cc32)cc1Cl | ? | . | 0% | -22% | ? | -3%
Cc1cccc(OCC2Cn3c(nc4c3c(=O)[nH]c(=O)n4C)O2)c1 (stereo not drawn) | 10µM* | 23 | -9% | -42% | ? | .
Cc1sc2ncn(CC(=O)N3CCN(c4ccccn4)CC3)c(=O)c2c1S(=O)(=O)N1CCCCC1 | -27% | -28 | -21% | 0% | -1% | 6%
CCN(CC)CCNC(=O)c1c2c(nc3ccccc13)C(=O)N(C1CCCCC1)C2 | 7% | . | 2% | -25% | -7% | 5%
CCc1cc(=O)oc2c3c(cc(OCC(=O)Nc4cccnc4)c12)OC(C)(C)CC3 | 15µM* | ? | 25% | -6% | ? | .
O=C(NCc1ccco1)c1ccccc1NS(=O)(=O)c1ccc(Cl)s1 | ? | 48 | -26% | -49% | ? | 5%
CC(N)(C(=O)O)c1ccc(S(=O)(=O)O)cc1 (stereo not drawn) | . | . | . | . | . | -4%
O=C(Nc1ccc(SC(F)(F)F)cc1)c1ccccn1 | ? | 1 | -4% | -51% | -10% | -5%

Source: PubChem
